# According to PubChem BioAssay:
# Values joined by “and” are separate entries in the source; they are usually repeats but may differ in a detail not shown here. Equal entries are not always repeated. Active and inactive are the calls of the source.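 The calls were made as follows, unless noted: active = compound raises insulin release from rat beta cells at 5 mM glucose, no numeric limit stated; inactive = the rest.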
# Key:
# [1] = Wnt pathway potentiators raising nuclear beta-catenin – imaging, WNT3A-conditioned medium, mouse C2C12, NPC library, primary screen (AID 1117326; in the data active = nuclear beta-catenin stimulation mostly above about 4.2%, no sharp cut-off; inactive = mostly below about 10%); settings: stronger effect = higher value
# [2] = stimulators of insulin release from INS-1E, primary screen, cell-based, 5 mM glucose, NPC library (AID 1117329); settings: rat INS-1E insulin secretion, at 10 µM, stronger effect = higher value
# [3] = growth inhibition of GSK3B-pretreated HCT116 cells – cell-based, CellTiter-Glo, 0.2 to 20 µM (AID 1117336;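 active = compounds lowering colon cancer cell viability after pretreatment blocking the GSK3B kinase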); settings: HCT116 viability after GSK3B inhibitor, at 20 µM, stronger effect = higher value
# [4] = inhibition of endothelial tube formation, primary screen, imaging, VEGF stimulated, CD31 staining, tube area, NPC library (AID 1117340;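 active = compound that reduces growth-factor-driven endothelial tube area in a mixed cell culture, no cutoff stated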); settings: VEGF-stimulated ADSC/ECFC co-culture, at 10 µM, stronger effect = higher value
# [5] = GLP1 release stimulators, primary, NCI-H716, NPC library (AID 1117341;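 active = compound raises GLP1 secretion from the human gut endocrine cells, with no numeric limit stated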); settings: NCI-H716 cells, at 10 µM, stronger effect = higher value
# [6] = HCT116 colon cancer cell growth inhibition, primary screen, CellTiter-Glo luminescence, NPC library (AID 1117342;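 active = compounds that lower survival of HCT116 colon cancer cells in the luminescence readout, no numeric limit stated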); settings: at 20 µM (top of the series)
# [7] = reduced SW480 viability measured with CellTiter-Glo, NPC library, primary (AID 1117343;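 active = compounds that lower viability of the colon cancer cells in the luminescence readout, with no numeric limit stated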); settings: CellTiter-Glo luminescence; at 20 µM (top of the series) unless noted
# [8] = NPC library primary testing for decreased DLD-1 cell viability via CellTiter-Glo (AID 1117346;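 active = compounds that lower survival of DLD-1 colon cancer cells in the luminescence readout, no cutoff given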); settings: DLD-1 viability, CellTiter-Glo luminescence; at 20 µM (top of the series)
# [9] = EMT-state selective cytotoxicity in co-culture – imaging, PC-3E GFP, TEM4-18 mCherry, primary screen (AID 1345086;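 active = compounds killing one labelled cell type while sparing the other, by normalised counts and ratio limits, not self-fluorescent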;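 as to all read-outs here: cells exposed to compound for 72 h before imaging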;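 as to red/green cell ratio (normalised): normalised mesenchymal count divided by normalised epithelial count so high means epithelial killing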); settings: PC-3E GFP / TEM4-18 mCherry co-culture, imaging cell counts, at 1 µM; for red/green cell ratio (normalised): actives lie on both sides, counts scaled to control wells, 1 = unselective
# [10] = viability loss with induced miR-34 in A549 – imaging, A549 dox-inducible miR-34, nuclei and caspase counts, primary screen (AID 1347080;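 active = compounds whose cell count with miR-34 switched on is under 0.7 times the count with it off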); settings: A549 miR-34 inducible, Hoechst nuclei count, 48 h
# [11] = biological target: NAD(+) hydrolase SARM1 (Homo sapiens) (UniProt Q6SZW1); assay: blocking NAD cleavage by SARM1 SAM-TIR – cell lysate, NAD-Glo luminescence (AID 1508614;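 active = compound whose remaining NAD level is above about 45 nM, limit read from the data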;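 also: higher remaining NAD means stronger inhibition of SARM1 NADase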); settings: SAM-TIR HEK293T lysate NADase, at 1 µM, stronger effect = higher value
# Sequence of NAD(+) hydrolase SARM1 (Homo sapiens) (Q6SZW1 whole entry, looked up): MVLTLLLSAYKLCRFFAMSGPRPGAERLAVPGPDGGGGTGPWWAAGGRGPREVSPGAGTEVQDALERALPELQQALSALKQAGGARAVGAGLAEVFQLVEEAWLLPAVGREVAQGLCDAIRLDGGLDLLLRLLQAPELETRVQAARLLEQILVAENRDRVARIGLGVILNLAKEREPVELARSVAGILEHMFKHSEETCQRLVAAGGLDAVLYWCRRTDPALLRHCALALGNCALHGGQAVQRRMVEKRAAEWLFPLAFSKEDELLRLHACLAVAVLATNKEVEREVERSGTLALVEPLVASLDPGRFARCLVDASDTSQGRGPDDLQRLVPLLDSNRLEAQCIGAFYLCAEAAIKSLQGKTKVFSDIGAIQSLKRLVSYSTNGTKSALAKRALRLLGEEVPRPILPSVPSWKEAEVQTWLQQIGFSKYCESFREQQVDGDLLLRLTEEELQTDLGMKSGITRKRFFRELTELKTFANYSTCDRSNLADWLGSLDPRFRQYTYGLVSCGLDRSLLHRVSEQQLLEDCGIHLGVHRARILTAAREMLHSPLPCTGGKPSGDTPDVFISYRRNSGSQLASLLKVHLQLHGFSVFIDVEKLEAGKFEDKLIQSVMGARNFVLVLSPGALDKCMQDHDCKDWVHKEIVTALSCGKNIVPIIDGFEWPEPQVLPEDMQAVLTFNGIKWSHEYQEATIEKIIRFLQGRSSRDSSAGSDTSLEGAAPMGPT
# [12] = compounds altering viability of human ES cells (AID 493140; call rule not given here;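 also: cells exposed to compounds for four days before counting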); settings: human embryonic stem cell survival screen; stronger effect = higher value
# [13] = P. berghei load reduction in hepatocytes – cell-based, HepG2, luciferase luminescence, HepG2 viability, primary screen (AID 624349; in the data active = parasite load remaining mostly below about 12%, no sharp cut-off; inactive = mostly above about 10%;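 also: 100% = mean of DMSO negative control wells on the same plate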); settings: P. berghei liver stage in HepG2, luciferase luminescence, concentration not given here; parasite load remaining: stronger effect = lower value; viability: measured here: HepG2 viability without parasites
# [14] = MELAS cybrid and Rieske KO viability enhancers – cell-based, MELAS cybrids, Rieske KO mouse fibroblasts, CellTiter-Glo, primary screen (AID 1508586;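 active = mean z-score across replicates of 1.96 or higher in either the MELAS or the Rieske mutant cell line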;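 also: z relative to plate mean and SD of compound and empty wells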); settings: low glucose
# [15] = measured here: epithelial PC-3E GFP cell survival
# [16] = measured here: mesenchymal TEM4-18 mCherry cell survival
# [17] = stronger effect = lower value, cell number ratio, induced over uninduced
# [18] = measured here: relative caspase fold change +Dox/-Dox
# [19] = measured here: total cells with miR-34 induction, stronger effect = lower value
# [20] = measured here: total cells without miR-34 induction
# [21] = MELAS cybrid survival, CellTiter-Glo 48 h, stronger effect = higher value
# [22] = Rieske KO mouse fibroblast survival, CellTiter-Glo 72 h
smiles,measurement,setting,value
NC(=O)NS(=O)(=O)c1ccc(N)cc1,nuclear beta-catenin stimulation,[1]; at 10 µM,-1.6% (inactive)
same,nuclear beta-catenin stimulation,"[1]; stimulation, at 2 µM",0.3%
same,insulin secretion stimulation,[2],5.8% (inactive)
same,viability decrease,[3],-1.6% (inactive)
same,tube area decrease,[4],-10.6% (inactive)
same,GLP1 secretion stimulation,[5],-4.5% (inactive)
same,inhibition of viability,[6],6.1% (inactive)
same,viability decrease (inhibition),[7],75.8% (active)
same,viability decrease (inhibition),[8],-12.6% (inactive)
same,red/green cell ratio (normalised),[9],0.74 (inactive)
same,normalised cell number,[9]; [15],1.37
same,normalised cell number,[9]; [16],1.02
same,fold change,[10]; [17],0.96 (inactive)
same,fold change,[10]; [18],0.945
same,cell count,[10]; [19],8990
same,cell count,[10]; [20],9360
same,remaining NAD,[11],10 nM (inactive)
CC(=O)Nc1ccc(C(=O)O)cc1,nuclear beta-catenin stimulation,[1]; at 10 µM,-0.6% (inactive)
same,nuclear beta-catenin stimulation,"[1]; stimulation, at 2 µM",0.4%
same,insulin secretion stimulation,[2],-1.8% (inactive)
same,viability decrease,[3],-11.6% (inactive)
same,tube area decrease,[4],-12.7% (inactive)
same,GLP1 secretion stimulation,[5],-0.1% (inactive)
same,inhibition of viability,[6],-18.3% (inactive)
same,viability decrease (inhibition),[7],13.7% (inactive)
same,viability decrease (inhibition),[8],11.3% (inactive)
same,red/green cell ratio (normalised),[9],1.14 (inactive)
same,normalised cell number,[9]; [15],0.87
same,normalised cell number,[9]; [16],0.99
same,fold change,[10]; [17],0.937 (inactive)
same,fold change,[10]; [18],1.06
same,cell count,[10]; [19],9250
same,cell count,[10]; [20],9880
same,remaining NAD,[11],10 nM (inactive)
Cc1c(N)c(=O)n(-c2ccccc2)n1C,survival,[12],19.6 (inactive)
same,parasite load remaining,[13],27.9% (inactive) and 86.5% (inactive) and 114% (inactive)
same,viability,[13],47% and 66.5% and 89.3%
same,nuclear beta-catenin stimulation,[1]; at 10 µM,1.1% (inactive)
same,nuclear beta-catenin stimulation,"[1]; stimulation, at 2 µM",1.8%
same,insulin secretion stimulation,[2],-0.3% (inactive)
same,viability decrease,[3],-9.25% (inactive)
same,tube area decrease,[4],-13.4% (inactive)
same,GLP1 secretion stimulation,[5],1.1% (inactive)
same,inhibition of viability,[6],-5.1% (inactive)
same,viability decrease (inhibition),[7],45.9% (inactive)
same,viability decrease (inhibition),[8],10.9% (inactive)
same,red/green cell ratio (normalised),[9],0.99 (inactive)
same,normalised cell number,[9]; [15],1.14
same,normalised cell number,[9]; [16],1.13
same,fold change,[10]; [17],0.844 (inactive)
same,fold change,[10]; [18],1.06
same,cell count,[10]; [19],8260
same,cell count,[10]; [20],9790
same,z-score,[14]; [21],-0.073 (inactive)
same,z-score,[14]; [22],-0.119
CN(C/C=C/c1ccccc1)Cc1cccc2ccccc12,survival,[12],21.7 (inactive)
same,parasite load remaining,[13],71.6% (inactive)
same,viability,[13],71.3%
same,nuclear beta-catenin stimulation,[1]; at 10 µM,2.1% (inactive)
same,nuclear beta-catenin stimulation,"[1]; stimulation, at 2 µM",1.8%
same,insulin secretion stimulation,[2],14.3% (inactive)
same,viability decrease,[3],86.7% (active)
same,tube area decrease,[4],-3.5% (inactive)
same,GLP1 secretion stimulation,[5],0.7% (inactive)
same,inhibition of viability,[6],85.3% (active)
same,viability decrease (inhibition),[7],95.4% (active)
same,viability decrease (inhibition),[8],74.5% (active)
same,red/green cell ratio (normalised),[9],1.01 (inactive)
same,normalised cell number,[9]; [15],1.19
same,normalised cell number,[9]; [16],1.2
same,fold change,[10]; [17],0.954 (inactive)
same,fold change,[10]; [18],0.94
same,cell count,[10]; [19],8810
same,cell count,[10]; [20],9230
same,z-score,[14]; [21],-0.0397 (inactive)
same,z-score,[14]; [22],-0.28
same,remaining NAD,[11],10 nM (inactive)
COc1ccc(Cc2cnc(N)nc2N)cc1OC,nuclear beta-catenin stimulation,[1]; at 10 µM,-0.5% (inactive)
same,nuclear beta-catenin stimulation,"[1]; stimulation, at 2 µM",-0.6%
same,insulin secretion stimulation,[2],0.9% (inactive)
same,viability decrease,[3],-3.05% (inactive)
same,tube area decrease,[4],-28.9% (inactive)
same,GLP1 secretion stimulation,[5],2.9% (inactive)
same,inhibition of viability,[6],-12.4% (inactive)
same,viability decrease (inhibition),[7],6.9% (inactive)
same,viability decrease (inhibition),[8],-5.4% (inactive)
same,red/green cell ratio (normalised),[9],1.2 (inactive)
same,normalised cell number,[9]; [15],1.03
same,normalised cell number,[9]; [16],1.23
same,fold change,[10]; [17],1.04 (inactive)
same,fold change,[10]; [18],0.896
same,cell count,[10]; [19],9080
same,cell count,[10]; [20],8710
same,remaining NAD,[11],10 nM (inactive)
O=C(O)Cc1ccc(-c2ccccc2)cc1,survival,[12],7.67 (inactive)
same,parasite load remaining,[13],98.2% (inactive)
same,viability,[13],99.7%
same,nuclear beta-catenin stimulation,[1]; at 10 µM,-0.4% (inactive)
same,nuclear beta-catenin stimulation,"[1]; stimulation, at 2 µM",0.3%
same,insulin secretion stimulation,[2],-1.1% (inactive)
same,viability decrease,[3],-34.7% (inactive)
same,tube area decrease,[4],6.9% (inactive)
same,GLP1 secretion stimulation,[5],1.7% (inactive)
same,inhibition of viability,[6],2.33% (inactive)
same,viability decrease (inhibition),[7],7.7% (inactive)
same,viability decrease (inhibition),[8],-10.7% (inactive)
same,red/green cell ratio (normalised),[9],0.72 (inactive)
same,normalised cell number,[9]; [15],1.44
same,normalised cell number,[9]; [16],1.04
same,fold change,[10]; [17],0.915 (inactive)
same,fold change,[10]; [18],1.39
same,cell count,[10]; [19],9920
same,cell count,[10]; [20],10800
same,z-score,[14]; [21],0.702 (inactive)
same,z-score,[14]; [22],-0.122
same,remaining NAD,[11],10 nM (inactive)
CC(=O)c1ccc2c(c1)N(CCCN1CCC(CCO)CC1)c1ccccc1S2,survival,[12],3.92 (inactive)
same,parasite load remaining,[13],69.8% (inactive)
same,viability,[13],79.8%
same,nuclear beta-catenin stimulation,[1]; at 10 µM,3% (inactive)
same,nuclear beta-catenin stimulation,"[1]; stimulation, at 2 µM",0.4%
same,insulin secretion stimulation,[2],1.7% (inactive)
same,viability decrease,[3],78.7% (active)
same,tube area decrease,[4],3.9% (inactive)
same,GLP1 secretion stimulation,[5],-6.7% (inactive)
same,inhibition of viability,[6],77.2% (active)
same,viability decrease (inhibition),[7],85.4% (active)
same,viability decrease (inhibition),[8],60% (active)
same,red/green cell ratio (normalised),[9],1.13 (inactive)
same,normalised cell number,[9]; [15],0.92
same,normalised cell number,[9]; [16],1.04
same,fold change,[10]; [17],0.911 (inactive)
same,fold change,[10]; [18],0.592
same,cell count,[10]; [19],8130
same,cell count,[10]; [20],8930
same,z-score,[14]; [21],-0.364 (inactive)
same,z-score,[14]; [22],-0.0941
same,remaining NAD,[11],10 nM (inactive)
O=C(CCCl)NCc1ccccc1,nuclear beta-catenin stimulation,[1]; at 10 µM,0.5% (inactive)
same,nuclear beta-catenin stimulation,"[1]; stimulation, at 2 µM",8.3%
same,insulin secretion stimulation,[2],1.8% (inactive)
same,viability decrease,[3],0.2% (inactive)
same,tube area decrease,[4],-9.5% (inactive)
same,GLP1 secretion stimulation,[5],-0.7% (inactive)
same,inhibition of viability,[6],5% (inactive)
same,viability decrease (inhibition),[7],0.6% (inactive)
same,viability decrease (inhibition),[8],14.6% (inactive)
same,red/green cell ratio (normalised),[9],0.95 (inactive)
same,normalised cell number,[9]; [15],1.13
same,normalised cell number,[9]; [16],1.07
same,remaining NAD,[11],10 nM (inactive)
CC1(C)[C@@H]2CC[C@@]1(C)C(=O)C2,nuclear beta-catenin stimulation,[1]; at 10 µM,0.2% (inactive)
same,nuclear beta-catenin stimulation,"[1]; stimulation, at 2 µM",0.6%
same,insulin secretion stimulation,[2],2.4% (inactive)
same,viability decrease,[3],2.6% (inactive)
same,tube area decrease,[4],-4.3% (inactive)
same,GLP1 secretion stimulation,[5],-0.1% (inactive)
same,inhibition of viability,[6],10.9% (inactive)
same,viability decrease (inhibition),[7],2.9% (inactive)
same,viability decrease (inhibition),[8],15.5% (inactive)
same,red/green cell ratio (normalised),[9],0.84 (inactive)
same,normalised cell number,[9]; [15],1.25
same,normalised cell number,[9]; [16],1.05
same,remaining NAD,[11],10 nM (inactive)
